Source: PubChem BioAssay AID485344 (National Center for Advancing Translational Sciences (NCATS), 2010)
In all, about 340,000 compounds went through this assay and about 6,900 (2%) were called active. Cut-off read from the data, not from the text of the source: active = inhibition above about 30%; inactive = below that, where a call was filed. The list comes from a sample in which actives are over-represented; it also holds similar structures and randomly drawn compounds.

Each compound was assayed against D(2) dopamine receptor (Homo sapiens) (UniProt P14416) (assay: HTS Assay for Allosteric Antagonists of the Human D2 Dopamine Receptor: Primary Screen for Antagonists). Conditions: HEK293 TREx D2 cells, calcium flux, dopamine EC80; at 10 µM; hits give high values.
In short: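 Overnight-induced (tetracycline, 30 C) HEK293 T-REx cells carrying force-coupled D2 receive a no-wash calcium dye, then compound, then EC80 dopamine at 180 s; signals are read kinetically throughout.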
Note: 0% is about no effect.

D(2) dopamine receptor (Homo sapiens), sequence (P14416 whole entry, looked up): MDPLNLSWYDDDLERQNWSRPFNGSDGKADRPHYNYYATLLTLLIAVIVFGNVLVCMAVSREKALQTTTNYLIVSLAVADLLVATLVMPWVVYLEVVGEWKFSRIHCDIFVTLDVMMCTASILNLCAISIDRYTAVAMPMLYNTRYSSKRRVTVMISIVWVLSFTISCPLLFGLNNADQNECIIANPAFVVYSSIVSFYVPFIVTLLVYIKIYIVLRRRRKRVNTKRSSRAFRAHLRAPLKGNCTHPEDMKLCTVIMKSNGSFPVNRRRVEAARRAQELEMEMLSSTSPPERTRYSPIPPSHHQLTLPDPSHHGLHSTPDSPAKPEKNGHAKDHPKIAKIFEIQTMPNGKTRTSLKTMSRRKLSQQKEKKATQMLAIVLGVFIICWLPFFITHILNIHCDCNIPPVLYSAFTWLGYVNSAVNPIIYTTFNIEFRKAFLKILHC

inhibition, active:
CSCc1ccc(C(=O)Nc2cc(C)cc(C)c2)cc1 30.3%, CN(C)S(=O)(=O)c1cccc(NC(=S)NCc2ccc3c(c2)OCO3)c1 51.6%, CCNS(=O)(=O)c1ccc(NC(=O)Nc2cccc(C(F)(F)F)c2)cc1 38.4%, COc1ccccc1CNC(=O)CCCNS(=O)(=O)c1cccc2nsnc12 42.4%, O=C(NCc1ccccc1CN1CCCC1)c1cccc(S(=O)(=O)Nc2ccc(F)cc2)c1 61.7%, O=C(CN1CCC(O)(c2ccccc2)CC1)Nc1ccc2c(c1)OCCO2 94.9%, CCn1c(SCC(=O)Nc2nccs2)nnc1-c1ccco1 83%, CCn1cc(C(=O)N2CCN(Cc3ccc4c(c3)OCO4)CC2)c2cc(OC)c(OC)cc2c1=O 32.8%, CCS(=O)(=O)Nc1cccc(-c2cc(-c3ccccc3)c3cc(C)ccc3n2)c1 30.3%, Cc1nnc(SC(C)C(=O)Nc2ccc(S(=O)(=O)NC3CCCCC3)cc2)s1 (stereo unspecified) 61.3%, Cc1c(C)c2c(OCC(=O)N[C@@H](C(=O)O)c3ccccc3)cc3c(c2oc1=O)CCC(C)(C)O3 30.5%, Cc1ccccc1N1CCN(CCCOc2ccc3c(C)cc(=O)oc3c2)CC1 109%

inhibition, inactive:
COc1cccc(C(=O)NCCS(=O)(=O)NCC2CCCO2)c1 (stereo unspecified) 8.23%, COC(=O)[C@]1(C)CCC[C@@]2(C)C3CC[C@]4(OC(C)=O)C[C@@]3(CCC21)CC4=NO (stereo partly specified) 2.69%, CCCn1nc(C(=O)OCc2nc(N)nc(Nc3ccccc3C)n2)c2ccccc2c1=O 6.08%, NS(=O)(=O)c1ccc(CCNC(=O)COC(=O)COc2cccc(C(F)(F)F)c2)cc1 -7.34%, Cc1ccc(C2C3=C(Nc4[nH]n(-c5ccccc5)c(=O)c42)c2ccccc2C3=O)cc1 (stereo unspecified) -28.5%, CC(OC(=O)c1cc2ccccc2o1)C(=O)Nc1ccc(N2CCOCC2)cc1 (stereo unspecified) 8.62%, Cc1n[nH]c(=O)c2c(NC(=O)COC(=O)c3ncc(Cl)c(Cl)c3Cl)oc(C)c12 -6.33%, Cc1ccc(S(=O)(=O)N2CCCCC2)cc1NC(=O)c1cccnc1 1.41%, COc1ccc(C2CC(c3cccs3)=NN2C(=O)CSc2nncs2)cc1OC (stereo unspecified) -4.05%, O=C(CN1CCc2ccccc2C1)Nc1cccc(S(=O)(=O)N2CCOCC2)c1 -6.15%, COc1ccc(S(=O)(=O)N2CCOCC2)cc1NC(=O)Cc1coc2cc(C)ccc12 -8.41%, O=C(O)c1ccccc1N=N/C(=N/Nc1cc(S(=O)(=O)O)ccc1O)c1ccccc1 28.3%, CS(=O)(=O)c1ccc2nc(NC(=O)C3C4C=CC(C4)C3C(=O)O)sc2c1 (stereo unspecified) -4.77%, Nc1nnc(SCC(=O)NCC(=O)Nc2ccc(F)c(F)c2F)s1 17.4%, NC(=O)c1ccsc1NC(=O)COC(=O)COc1ccc(C=O)cc1 0.0079%, CCCCN(C(=O)CSCC(=O)Nc1ccc(OC)cc1)c1c(N)n(CCC)c(=O)[nH]c1=O 9.85%, Cc1ccc(S(=O)(=O)N(C)CC(=O)OCC(=O)Nc2ccccc2)cc1 -5.35%, COc1ccc(CNC(=O)COc2ccccc2C(=O)c2cnn(-c3ccccc3)c2)cc1OC 7.52%, CC(=O)c1ccc(N2CCN(C(=O)c3ccc(Cl)c(S(=O)(=O)NC4CC4)c3)CC2)c(F)c1 8.05%, CC(C)(C)OC(=O)NCCCCCNC(=O)c1[nH]cnc1C(=O)Nc1nccs1 -7.74%, CCC(C(=O)OCC(=O)Nc1c(Cl)cc(Cl)cc1Cl)c1ccccc1 (stereo unspecified) -3.7%, Cc1c(C)c2ccc(OCC(=O)N3CCC(C(=O)O)CC3)c(C)c2oc1=O 2.01%, CSc1nc(-c2ccco2)nn1C(=O)CCc1ccccc1 10.1%, CC1CCC(NC(=O)CNC(=O)c2ccc3ccccc3c2)CC1 (stereo unspecified) -11%, COc1ccccc1C(=O)Nc1ccc(OCC(=O)N2CCCCC2)cc1 -21.7%, CCC1(CC)Cc2ccccc2-c2nc3ccccc3c(=O)n21 5.55%, CCOC(=O)c1ccc(NC(=O)C2CC(=O)N(c3ccc4c(c3)OCCO4)C2)cc1 (stereo unspecified) 6.09%, CC1CCc2sc(C(=O)NCC(c3ccco3)N3CCCCC3)cc2C1 (stereo unspecified) -22%, CCc1ccc(CN(C)C(C)C(=O)Nc2ccc(S(=O)(=O)N3CCCC3)cc2)cc1 (stereo unspecified) 12.7%, Cc1ccc(S(=O)(=O)N2CCOCC2)cc1C(=O)Nc1ccccc1N1CCCC1 3.22%, Cc1[nH]c2ccccc2c1C(=O)CN1CC(C)CC(C)C1 (stereo unspecified) 14.4%, CCN(CC(=O)Nc1cccc(S(=O)(=O)N2CCCCC2)c1)Cc1ccccc1 0.844%, Nc1cc(N)nc(SCC(=O)Nc2cccc(S(=O)(=O)N3CCCCC3)c2)n1 3.49%, CCN(C(=O)COC(=O)c1c(NC(C)=O)sc(C)c1C)C1CCS(=O)(=O)C1 (stereo unspecified) 9.33%, O=S(=O)(Nc1ccc2nc(N3CCOCC3)sc2c1)c1ccccc1 -2.59%, O=C(CCc1c[nH]c2ccccc12)NCCOc1ccccc1 12.3%, NC(=O)NC(=O)C(OC(=O)CCNS(=O)(=O)c1ccccc1)c1ccccc1 (stereo unspecified) 12.6%, CC(=O)Nc1ccc(S(=O)(=O)N2CCn3cccc3C2C)cc1 (stereo unspecified) 2.61%, CSCCC(NC(=O)c1ccccc1)C(=O)N1CCCCCCC1 (stereo unspecified) -18.4%, COc1ccc(-c2nn(-c3ccccc3)cc2/C=C\C(=O)Nc2ccc(C(=O)O)cc2)cc1 0.137%, CC(=O)c1cccc(NC(=O)CN2C(=O)c3cccnc3Oc3ccc(Cl)cc32)c1 8.77%, Cc1ccccc1-c1cc(C(=O)NCC2CC2)n(CC2CC(c3cccnc3)=NO2)n1 (stereo unspecified) 2.25%, CN(CC(=O)Nc1ccc(F)cc1)CC(=O)N1CCCCC1 -7.3%, CC(C)OC(=O)CN1C(=O)C(=O)c2ccccc21 2.86%
